Bioassay records (PubChem BioAssay)
Tau FP inhib: blocks human tau fibril formation measured by polarization; 0.39% of 280,000 active; AID 1468; P10636; K18 P301L tau heparin fibrillization, Alexa594 FP, 6 h; Potency, µM (highest dose often 57.7 µM), without a hit: at the top dose activity, negative = inhibition, hits mostly inhibitors; active = well fitted curve in the direction sought with a large enough effect; inconclusive = small, poorly fitted or top-dose-only effect, or another doubt; inactive = no such curve, though single readings can be large; an effect the other way counts as inactive or inconclusive; also: nearly all actives have a fitted effect of over 55% in size
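K18 P301L tau (15 uM unlabeled/0.24 uM Alexa 594-labeled, final) + compound + heparin 20 uM final; 100 mM NaOAc pH 7; 6 hr 37 C; ThT 30 uM final added, 1 hr RT; FP ex 555/em 632 nm.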
ALDH1A1 inh: inhibitors of human aldehyde dehydrogenase 1A1; P00352; Purified ALDH1A1, NADH fluorescence, propionaldehyde substrate; Potency, µM (titrated, usually from 75.3 µM), for the others: at the top dose activity, negative = inhibition, hits mostly inhibitors; 7.3% of 220,000 active; AID 1030;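 also: plate controls were no enzyme wells and a reference inhibitor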
JMJD2E inh: blocks human JMJD2E demethylase activity; B2RXH2; JMJD2E catalytic domain, FDH-coupled NADH fluorescence (FDH is formaldehyde dehydrogenase); Potency, µM (titrated, usually from 57.1 µM), for inactives: at the highest dose activity change, negative = inhibition, actives largely listed as inhibitors; 1.6% of 230,000 active; AID 2147;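 also: 0% = wells with enzyme and -100% = buffer wells without enzyme; nearly all actives have a fitted effect of over 50% in size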
Target sequence (B2RXH2 1-337 limits assumed): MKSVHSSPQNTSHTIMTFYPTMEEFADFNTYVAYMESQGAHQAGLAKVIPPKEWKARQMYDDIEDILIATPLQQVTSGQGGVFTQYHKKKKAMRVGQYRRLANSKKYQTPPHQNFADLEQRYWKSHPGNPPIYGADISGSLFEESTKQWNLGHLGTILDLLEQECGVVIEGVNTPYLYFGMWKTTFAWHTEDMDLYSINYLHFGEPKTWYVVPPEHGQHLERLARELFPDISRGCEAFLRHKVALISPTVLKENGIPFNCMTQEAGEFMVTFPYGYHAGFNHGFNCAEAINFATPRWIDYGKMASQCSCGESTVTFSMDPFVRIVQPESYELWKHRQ
Tau ThT inhib: tau fibrillization inhibition (ThT binding) | recombinant tau K18 P301L, heparin-induced fibrillization, ThT fluorescence | AID 1460 | P10636 | 2.1% of 270,000 active | Potency, µM (top dose mostly 57.4 µM), for inactives: at the top dose activity, negative = inhibition, usual class: inhibitors; active = well fitted curve in the direction sought with a large enough effect; inconclusive = small, poorly fitted or top-dose-only effect, or another doubt; inactive = no such curve, though single readings can be large; an effect the other way counts as inactive or inconclusive; also: nearly all actives have a fitted effect of over 55% in size
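Tau K18 P301L fragment (15 uM unlabeled plus 0.24 uM Alexa 594-labeled) in 100 mM sodium acetate pH 7 with compound, fibrillization induced by 20 uM heparin for 6 hr at 37 C. Thioflavin T (30 uM) added, fluorescence read after 1 hr (ex 450, em 510 nm).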
Tau fluor counter: counter-screen for tau fibril formation inhibitors; tau K18 P301L Alexa594 fluorescence, heparin fibrillization; Potency, µM (highest dose often 57.7 µM), without a hit: at the top dose activity change, negative = decrease; 0.93% of 280,000 active; active = well fitted curve in the direction sought with a large enough effect; inconclusive = small, poorly fitted or top-dose-only effect, or another doubt; inactive = no such curve, though single readings can be large; an effect the other way counts as inactive or inconclusive; also: nearly all actives have a fitted effect of over 55% in size
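Human tau K18 P301L (15 uM unlabeled, 0.24 uM Alexa 594-labeled) in 100 mM sodium acetate pH 7 with 20 uM heparin, 6 hr at 37 C. ThT 30 uM added, 1 hr ambient; Alexa 594 FP and total fluorescence read at 555/632 nm.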
HPGD block: HPGD (human) dehydrogenase inhibition; P15428; purified HPGD, NADH fluorescence kinetic, PGE2 substrate; Potency, µM, inactives show at the highest dose activity change, negative = inhibition, usual class: inhibitors; 4.3% of 150,000 active; AID 894
Target sequence (P15428 whole entry, looked up): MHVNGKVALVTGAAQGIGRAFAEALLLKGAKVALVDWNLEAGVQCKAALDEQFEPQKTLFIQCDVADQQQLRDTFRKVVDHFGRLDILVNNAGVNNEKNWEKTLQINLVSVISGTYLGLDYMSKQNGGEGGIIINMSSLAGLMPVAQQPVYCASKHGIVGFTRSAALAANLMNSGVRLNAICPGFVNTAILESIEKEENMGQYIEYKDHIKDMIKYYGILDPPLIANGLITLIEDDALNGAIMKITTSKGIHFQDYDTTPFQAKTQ
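20 nM HPGD preincubated 15 min at room temperature with compound in 50 mM Tris-HCl pH 8, 0.01% Tween 20. Started with 1 mM NAD+ and 30 uM prostaglandin E2; NADH fluorescence (360/450 nm) read 5 times over 30-s intervals, last minus first.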
* = called active by the depositor; ? = inconclusive; · = no result given; [ ] = remark or other dose. Most compounds without a hit are left out; they make up all but 9.9% or so of the library. Unless noted, calls follow the shape of the dose curve; as a rule, active = well fitted inhibition curve with a large enough effect (not every such curve was filed as active); inconclusive = small, poorly fitted or top-dose-only effect, or another doubt; inactive = no such curve, though single readings can be large or run the other way. Unless noted, % is scaled to controls: 0 for no effect and ±100 for the full control effect; potency is read from the fitted curve at half-maximal effect.

SMILES	Tau FP inhib	ALDH1A1 inh	JMJD2E inh	Tau ThT inhib	Tau fluor counter	HPGD block
COC(=O)c1cc(C(=O)OCC(=O)NCc2ccc3c(c2)OCO3)cc([N+](=O)[O-])c1	5%	-5%	7%	6%	-2%	5%
COCCn1c(=S)[nH]c2cc(OC)c(OC)cc2c1=O	-4%	32µM*	-4%	-1%	1%	-9%
COc1ccc(C2N(c3cc(Cl)ccc3OC)C(=O)C3CCCN32)cc1 (stereo unspecified)	3%	10µM*	-6%	-2%	1%	-13%
Cc1ccc2c(nc3s/c(=C/c4cccs4)c(=O)n32)c1C	?	14µM*	5%	?	-14%	28µM*
Cn1cccc1C(=O)N1CCC2(CC1)CN(C(=O)Nc1cccc(C#N)c1)C2	·	28µM*	·	·	·	-16%
CCOC(=O)N1CCN(S(=O)(=O)c2ccc(OCC)c3ccccc23)CC1	6%	?	?	-9%	-8%	28µM*
COc1ccc(CNC(=S)NCc2ccc(OC)cc2)cc1	-10%	20µM*	-3%	-9%	-17%	·
COc1ccc(NC(=O)CN2CCN(S(=O)(=O)c3ccc(Cl)cc3)CC2)cc1	1%	19µM*	-2%	-5%	-9%	-3%
CC(C)(CC(=O)O)CC(=O)Nc1cc(C(F)(F)F)cc(C(F)(F)F)c1	-14%	·	10%	-2%	-9%	·
COc1ccc(C(=O)N(NC(=O)Oc2ccccc2)C(C)(C)C)cc1	-7%	-2%	4%	-3%	-6%	-13%
Cc1cnc(C(=O)OCC(=O)NC23CC4CC(CC(C4)C2)C3)cn1	-2%	25µM*	-3%	-4%	-5%	0%
O=S1(=O)N=C(Nc2nncs2)c2ccccc21	?	?	?	?	-14%	28µM*
Cc1ccc(C(=O)Nc2cccnc2Oc2ccc(Cl)cc2)cc1	-8%	3%	?	-17%	-22%	·
CCc1c(C)sc(NC(=O)c2cc(C(C)C)on2)c1C#N	-2%	18µM*	-7%	-17%	-20%	·
Cc1ccc(C)c(C(=O)Cn2ncc(Cl)c(Cl)c2=O)c1	-14%	14µM*	11%	?	-19%	-12%
CCOC(=O)c1[nH]c(C)c(C(=O)NC2CCCC2)c1C	15%	2%	3%	-7%	-2%	18µM*
Cc1nnc(Nc2ccc(C(=O)N3CCOCC3)cc2)c2ccccc12	-3%	9%	-1%	-3%	-3%	16µM*
COc1ccc(C(=O)NCc2nnc(SCC(=O)c3ccccc3)n2C)cc1	-1%	0%	7%	-3%	0%	·
COc1ccccc1N1CCN(c2csc3ccccc3c2=O)CC1	-8%	·	·	?	-26%	·
CC1CCCN(c2ccc(C(=O)NCc3ccccc3)cn2)C1 (stereo unspecified)	-1%	?	?	-13%	-11%	·
CCOC(=O)C1=C(c2ccccc2)NC(=O)NC1c1ccc(OC)cc1 (stereo unspecified)	2%	-14%	-6%	-2%	3%	·
O=C(O)c1cccc2c1C(=O)c1ccccc1-2	-15%	22µM*	0%	?	-12%	·
O=C1c2ccccc2CCCC12N=NCC2c1cccc2ccccc12 (stereo unspecified)	-13%	-7%	-1%	?	-17%	-19%
O=c1c(C/C=C/c2ccccc2)c(O)ccn1CCc1c[nH]c2ccccc12	-5%	40µM*	-2%	-16%	18µM*[quencher]	·
CCOc1ccccc1NC(=O)C(=O)N/N=C/c1ccc([N+](=O)[O-])cc1	-6%	2%	17%	-15%	-18%	·
SMILES	Tau FP inhib	ALDH1A1 inh	JMJD2E inh	Tau ThT inhib	Tau fluor counter	HPGD block
CN(C)CCNC(=O)c1ccc(Cc2nc3ccccc3[nH]2)cc1	·	-3%	·	·	·	3%
CCOC(=O)CCCc1ccc(/C(C)=N/NC(N)=S)cc1	3%	·	1%	·	-26%	·
O=C(NCCc1ccccc1)c1c[nH]c2ccc(S(=O)(=O)Nc3ccccc3F)cc2c1=O	13µM*	·	·	-6%	?	·
O=C1/C(=C\c2ccc(O)c(O)c2)N=C2CCCCCN12	-5%	·	13µM*	?	-24%	·
Cc1ccc(C(c2cccc(Br)c2)c2c(C)[nH]c3ccccc23)s1 (stereo unspecified)	?	·	·	?	5.6µM*[quencher]	·
CC(CCCC(C)(C)O)NC(=O)c1ccc(OC2CCN(C(=O)C3CC3)CC2)cc1 (stereo unspecified)	-6%	-5%	-13%	?	-12%	·
CCc1ccc(NC(=O)C(=O)NCCN2CCN(C(=O)c3ccco3)CC2)cc1	-2%	22µM*	-3%	?	-7%	-10%
C/C=C/c1ccc(OCC(=O)OCc2csc(Nc3ccc(C)cc3)n2)c(OC)c1	12%	-12%	-6%	?	?	-14%
CCCOc1ccc(N2C(=O)CC(N3CCC(C(=O)OCC)CC3)C2=O)cc1 (stereo unspecified)	0%	?	-1%	-8%	-6%	-7%
COc1ccc(Cc2n[nH]c(=S)o2)cc1	7%	?	2%	-5%	7%[2.34 µM]	·
O=[N+]([O-])c1ccc(N/N=C\c2cccn2-c2ccccc2)nc1	16%	-5%	-2%	7.1µM*	16µM*[quencher]	-1%
CC1CCC2C(=O)N3C(CCC(C)C3c3ccccc3Br)C(=O)N2C1c1ccc(C#CCN(C)C)cc1 (stereo unspecified)	0%[11.6 µM]	3.5µM*	·	-11%[11.5 µM]	-1%[11.6 µM]	·
CSc1ncc(Cl)c(C(=O)C(C#N)c2nc3c(C)cc(C)cc3c(=O)[nH]2)n1 (stereo unspecified)	-1%	-10%	?	?	-14%	25µM*
CCN=C1S/C(=C\c2cc(OCC)c(O)cc2Br)C(=O)N1CC	?	0.89µM*	-5%	-16%	-24%	-16%
Cc1oc2ncn(C)c(=O)c2c1C(=O)NCCCN1CCCC(C)C1 (stereo unspecified)	-10%	·	·	0%	-5%	·
CC(=O)n1cc([C@H]2C=C(C(=O)NCc3ccccc3)O[C@@H](OCc3ccc(CO)cc3)C2)c2ccccc21	-12%	16µM*	?	?	-19%	·
CC1Cc2ccccc2N1C(=O)COC(=O)Cn1nnc(-c2ccccc2)n1 (stereo unspecified)	3%	0.71µM*	-4%	-10%	-7%	-24%
CCC1CO1 (stereo unspecified)	·	-2%	·	·	·	-4%
O=C(COc1ccc(C(=S)N2CCOCC2)cc1Cl)Nc1ccccc1Cl	-17%	18µM*	-8%	-12%	-15%	·
COc1ccc(CNC(=O)CSc2nc3[nH]ncc3c(=O)n2-c2ccccc2Br)cc1	-4%	16µM*	12%	0%	-4%	·
Cc1ccc(-c2cc(C(=O)N3CCN(S(=O)(=O)c4ccc(Br)s4)CC3)[nH]n2)c(C)c1	-9%	·	·	-3%	-7%	·
